Some test systems named below: NCI-H23 lung; NCI-H226 lung; NCI-H322M lung; HOP-62 NSCLC; NCI-H460 lung; NCI-H522 lung; A549/ATCC NSCLC; 786-0 renal; COLO 205 colon; DU-145 prostate.
Holding throughout (assay): NCI-60 one-dose screen, 48 h (100 = growth as untreated, 0 = no growth, -100 = all killed)
Holding throughout (conditions): 10 µM

Each structure is given as a SMILES string. This is part of a sample that, as a whole, favours compounds with a hit. Of some 83,000 tested, about 20% had one in any assay.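 Activity criterion: percent growth below 10, measured after cells in 96-well plates were exposed to a single compound concentration for 48 hours.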 Unmarked numbers belong to inactive results. Active and inactive are the calls of the source.

`COc1cc(-c2cc(C(=O)N3CCN(C(=O)c4ccccc4NCc4ccco4)CC3)nc3cc(-c4ccccc4)nn23)cc(OC)c1OC`: the growth in the experiment on NCI-H23 lung was 56.7%; with NCI-H226 lung, 57%; with NCI-H322M lung it was 13.5%; in the experiment with HOP-62 NSCLC, 45.2%; in the experiment on NCI-H460 lung it was 7.61% (active); in the experiment with NCI-H522 lung, -6.6% (active). Besides, the growth in the experiment on A549/ATCC NSCLC is 24.6%; with 786-0 renal it was 31.6%; in the experiment with COLO 205 colon it was -16.7% (active); with DU-145 prostate it was 2.04% (active).

Turning to `CCCCCC(=O)c1ccc(OCCCN2CCN(C(=O)OCC)CC2)cc1`, the growth is 81.2% in the experiment with NCI-H23 lung; 73% with NCI-H226 lung; 119% in the experiment on NCI-H322M lung; 108% in the experiment with HOP-62 NSCLC; 99.1% in the experiment on NCI-H460 lung; 101% in the experiment with NCI-H522 lung. The growth in the experiment with A549/ATCC NSCLC is 94.8%; with 786-0 renal it was 97.5%; in the experiment on COLO 205 colon, 96.3%; in the experiment on DU-145 prostate, 107%.

Turning to `CC(C)=CCc1ccc(O)c(=O)cc1C(C)C`, the growth with NCI-H23 lung is 12.9%; in the experiment on NCI-H226 lung, 4.5% (active); in the experiment on NCI-H322M lung, 10.5%; in the experiment with HOP-62 NSCLC, 14.6%; in the experiment with NCI-H460 lung, 5.04% (active); in the experiment with NCI-H522 lung, 28.5%. The growth in the experiment on A549/ATCC NSCLC is 9.13% (active); in the experiment on 786-0 renal, 6.68% (active); in the experiment with COLO 205 colon it was 26.7%; with DU-145 prostate it was 28.5%.

For `Cc1ccc(N=Nc2c(N)nc(N)[nH]c2=O)cc1C`, the growth in the experiment on NCI-H23 lung is 101%; with NCI-H226 lung, 93.5%; with NCI-H322M lung it was 83.1%; in the experiment on HOP-62 NSCLC, 92.9%; in the experiment with NCI-H460 lung, 107%; with NCI-H522 lung, 92.1%. For the same compound, the growth was 104% in the experiment with A549/ATCC NSCLC, 91.2% in the experiment on 786-0 renal, 112% with COLO 205 colon and 117% with DU-145 prostate.

With `N#Cc1ncc(Br)c(NC2CCCCCC2)n1`, the growth in the experiment with NCI-H23 lung is 103%; with NCI-H226 lung, 97.1%; in the experiment with NCI-H322M lung, 105%; in the experiment with HOP-62 NSCLC it was 106%; with NCI-H460 lung it was 116%; in the experiment with NCI-H522 lung it was 110%. The growth with A549/ATCC NSCLC is 89%; with 786-0 renal, 104%; in the experiment with COLO 205 colon, 113%; in the experiment with DU-145 prostate, 103%.

Regarding `O=C(Nc1cccc(-n2cc(-c3ccncc3)c(-c3ccc(O)c(Cl)c3)n2)c1)c1ccc(Cl)c(Cl)c1`, the growth is 78.5% in the experiment with NCI-H23 lung; 80.6% with NCI-H226 lung; 77.3% in the experiment with NCI-H322M lung; 67.7% in the experiment with HOP-62 NSCLC; 20.8% in the experiment on NCI-H460 lung; 41.5% in the experiment with NCI-H522 lung. For the same compound, the growth in the experiment on A549/ATCC NSCLC is 41.2%; in the experiment with 786-0 renal it was 55.3%; in the experiment with COLO 205 colon it was 102%; with DU-145 prostate it was 80.5%.

On to `CCCCCCCNc1nc(C=O)ncc1-c1ccc(C(F)(F)F)cc1`, for which the growth in the experiment on NCI-H23 lung was 99.8%; with NCI-H226 lung, 98%; in the experiment on NCI-H322M lung it was 84.4%; in the experiment on HOP-62 NSCLC, 101%; in the experiment with NCI-H460 lung it was 103%; with NCI-H522 lung it was 80.1%. The growth is 96.4% in the experiment on A549/ATCC NSCLC, 97% with 786-0 renal, 95.8% in the experiment with COLO 205 colon and 106% in the experiment with DU-145 prostate.

Consider `COc1cc(Cl)cc(-c2nn(-c3cccc(NC(=O)c4ccc(N5CCOCC5)c(C(F)(F)F)c4)c3)cc2-c2ccncc2)c1`, for which the growth is 79% in the experiment with NCI-H23 lung; 64.2% with NCI-H226 lung; 89.6% with NCI-H322M lung; 52.2% in the experiment with HOP-62 NSCLC; 29.3% with NCI-H460 lung; 52.7% with NCI-H522 lung. Besides, the growth with A549/ATCC NSCLC is 45.5%; in the experiment on 786-0 renal it was 43.1%; in the experiment with COLO 205 colon, 52.7%; in the experiment with DU-145 prostate, 93.3%.

As for `CCCCCCCCCCCC[n+]1ccc(C(N)=O)cc1`, the growth with NCI-H23 lung was 23.5%; with NCI-H226 lung, 35%; in the experiment with NCI-H322M lung, 88.7%; in the experiment on HOP-62 NSCLC, 33.7%; in the experiment on NCI-H460 lung, 16.8%; in the experiment with NCI-H522 lung, 4.75% (active). In addition, the growth in the experiment with A549/ATCC NSCLC was 73.7%; in the experiment with 786-0 renal, 40%; in the experiment on COLO 205 colon it was -73% (active); in the experiment on DU-145 prostate, 43%.

As to `COc1cc(-c2cc(/C=C/C(=O)c3ccc(F)c(F)c3)[nH]n2)cc(OC)c1OC`, the growth in the experiment on NCI-H23 lung is 55.9%; in the experiment with NCI-H226 lung, 65.6%; in the experiment with NCI-H322M lung it was 74.1%; with HOP-62 NSCLC, 78.7%; with NCI-H460 lung, 58.1%; with NCI-H522 lung it was 47.4%. Also, the growth is 36.4% with A549/ATCC NSCLC, 80.5% in the experiment on 786-0 renal, 61.4% in the experiment with COLO 205 colon and 72.9% in the experiment on DU-145 prostate.

For `CN(C)c1ccc(/C=C/C=N/NC(=O)c2cc(O)c(O)c(O)c2)cc1`, the growth with NCI-H23 lung was 99.6%; in the experiment with NCI-H226 lung, 101%; in the experiment with NCI-H322M lung it was 93.7%; in the experiment with HOP-62 NSCLC it was 103%; in the experiment on NCI-H460 lung, 107%; in the experiment on NCI-H522 lung, -31.8% (active). Besides, the growth in the experiment with A549/ATCC NSCLC is 98%; in the experiment on 786-0 renal, 103%; in the experiment with COLO 205 colon it was 94.1%; with DU-145 prostate, 109%.

In the case of `COc1ccc(-c2nn(-c3cccc(NC(=O)c4ccc5c(c4)OCCO5)c3)cc2-c2ccncc2)cc1Cl`, the growth with NCI-H23 lung is 45.9%; in the experiment on NCI-H226 lung, 47.6%; in the experiment with NCI-H322M lung it was 54.4%; with HOP-62 NSCLC, 30.9%; in the experiment on NCI-H460 lung, 9.42% (active); in the experiment on NCI-H522 lung, -32.2% (active). In addition, the growth is 18.7% with A549/ATCC NSCLC, 14.7% with 786-0 renal, -6.14% (active) in the experiment with COLO 205 colon and 39.8% with DU-145 prostate.

For the compound `O=C(Nc1ccc(Cl)c([N+](=O)[O-])c1)Nc1nc2ccccc2s1`, the growth is 64.5% in the experiment on NCI-H23 lung; 86.4% in the experiment on NCI-H226 lung; 101% in the experiment on NCI-H322M lung; 90.1% in the experiment with HOP-62 NSCLC; 82% with NCI-H460 lung; 36.1% in the experiment with NCI-H522 lung. Also, the growth is 27.2% with A549/ATCC NSCLC, 90.3% in the experiment on 786-0 renal, 108% in the experiment with COLO 205 colon and 107% in the experiment with DU-145 prostate.

For the compound `COc1ccc(-c2cc(/C=C3\C(=O)Nc4ccc(Cl)cc43)[nH]n2)cc1OC`, the growth with NCI-H23 lung is 101%; with NCI-H226 lung, 85.5%; in the experiment with NCI-H322M lung, 70.6%; in the experiment on HOP-62 NSCLC it was 97.7%; in the experiment with NCI-H460 lung, 79.9%; in the experiment with NCI-H522 lung, 89%. The growth is 89.5% in the experiment on A549/ATCC NSCLC, 102% with 786-0 renal, 89.7% in the experiment with COLO 205 colon and 76.4% with DU-145 prostate.

As for `CC/C(=N\N=C(/CC)c1ccc(Br)cc1)c1ccc(Br)cc1`, the growth in the experiment on NCI-H23 lung was 86.2%; in the experiment on NCI-H226 lung, 94%; in the experiment on NCI-H322M lung, 108%; with HOP-62 NSCLC, 94.9%; with NCI-H460 lung, 105%; in the experiment with NCI-H522 lung, 71.5%. Besides, the growth with A549/ATCC NSCLC is 98.7%; in the experiment with 786-0 renal, 98.9%; in the experiment on COLO 205 colon, 100%; in the experiment with DU-145 prostate, 116%.

Turning to `O=C1OCC2=C1C(c1cccc(Cl)c1)c1cc3c(cc1N2CCO)OCO3` (stereo not given), the growth with NCI-H23 lung is 31.7%; with NCI-H226 lung it was 23.4%; with NCI-H322M lung, 42.8%; in the experiment on HOP-62 NSCLC it was 31.4%; in the experiment with NCI-H460 lung it was 7.53% (active); in the experiment with NCI-H522 lung, -19.7% (active). Also, the growth in the experiment on A549/ATCC NSCLC is 27.6%; in the experiment with 786-0 renal, 35.7%; with COLO 205 colon, -6.41% (active); with DU-145 prostate, 11%.

Turning to `O=C(C[P+](c1ccccc1)(c1ccccc1)c1ccccc1)C[P+](c1ccccc1)(c1ccccc1)c1ccccc1`, the growth was -14.5% (active) in the experiment with NCI-H23 lung; -71.8% (active) with NCI-H226 lung; -59.3% (active) with NCI-H322M lung; -59.8% (active) with HOP-62 NSCLC; -68.3% (active) with NCI-H460 lung; -83.8% (active) with NCI-H522 lung. Further, the growth in the experiment with A549/ATCC NSCLC is -27.9% (active); in the experiment on 786-0 renal, -97.9% (active); with COLO 205 colon it was -27.9% (active); in the experiment with DU-145 prostate, -94% (active).

Turning to `CCN(CC)CCN1CC(=O)Nc2cc(Cl)ccc21`, the growth in the experiment with NCI-H23 lung is 101%; in the experiment with NCI-H226 lung it was 95.1%; with NCI-H322M lung, 104%; with HOP-62 NSCLC, 103%; in the experiment on NCI-H460 lung it was 104%; with NCI-H522 lung, 92.7%. In addition, the growth in the experiment on A549/ATCC NSCLC was 102%; in the experiment on 786-0 renal, 115%; with COLO 205 colon, 102%; in the experiment with DU-145 prostate it was 120%.

On to `CSc1nn(-c2ccccc2)c2ncnc(Oc3ccccc3)c12`, for which the growth is 101% with NCI-H23 lung; 90.6% with NCI-H226 lung; 88.6% in the experiment on NCI-H322M lung; 96.7% with HOP-62 NSCLC; 103% with NCI-H460 lung; 72.6% in the experiment with NCI-H522 lung. Besides, the growth in the experiment with A549/ATCC NSCLC was 87.3%; in the experiment with 786-0 renal it was 92.9%; with COLO 205 colon, 118%; with DU-145 prostate, 101%.
